Results taken from PubChem BioAssay AID623994 (NMMLSC, 2012).
Measured potencies and affinities stand elsewhere. Active and inactive are the calls of the source.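 The calls were made as follows: active = compounds whose fitted concentration for half the maximal dye retention is below 100 µM; inactive = the rest.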

Molecular target: Multidrug resistance protein CDR2 (Candida albicans (strain SC5314 / ATCC MYA-2876)) (UniProt P78595)
Experiment: CaCDR2 efflux pump inhibitors in yeast, dose response, S. cerevisiae AD1-8u, singleplex, Cherry Pick2 set (AID 623994)
Settings: S. cerevisiae AD1-8u expressing CaCDR2, Nile Red efflux; series mostly up to 100 µM; Nile Red retention, efflux inhibition: at the top concentration

Sequence of Multidrug resistance protein CDR2 (Candida albicans (strain SC5314 / ATCC MYA-2876)) (P78595 whole entry, looked up): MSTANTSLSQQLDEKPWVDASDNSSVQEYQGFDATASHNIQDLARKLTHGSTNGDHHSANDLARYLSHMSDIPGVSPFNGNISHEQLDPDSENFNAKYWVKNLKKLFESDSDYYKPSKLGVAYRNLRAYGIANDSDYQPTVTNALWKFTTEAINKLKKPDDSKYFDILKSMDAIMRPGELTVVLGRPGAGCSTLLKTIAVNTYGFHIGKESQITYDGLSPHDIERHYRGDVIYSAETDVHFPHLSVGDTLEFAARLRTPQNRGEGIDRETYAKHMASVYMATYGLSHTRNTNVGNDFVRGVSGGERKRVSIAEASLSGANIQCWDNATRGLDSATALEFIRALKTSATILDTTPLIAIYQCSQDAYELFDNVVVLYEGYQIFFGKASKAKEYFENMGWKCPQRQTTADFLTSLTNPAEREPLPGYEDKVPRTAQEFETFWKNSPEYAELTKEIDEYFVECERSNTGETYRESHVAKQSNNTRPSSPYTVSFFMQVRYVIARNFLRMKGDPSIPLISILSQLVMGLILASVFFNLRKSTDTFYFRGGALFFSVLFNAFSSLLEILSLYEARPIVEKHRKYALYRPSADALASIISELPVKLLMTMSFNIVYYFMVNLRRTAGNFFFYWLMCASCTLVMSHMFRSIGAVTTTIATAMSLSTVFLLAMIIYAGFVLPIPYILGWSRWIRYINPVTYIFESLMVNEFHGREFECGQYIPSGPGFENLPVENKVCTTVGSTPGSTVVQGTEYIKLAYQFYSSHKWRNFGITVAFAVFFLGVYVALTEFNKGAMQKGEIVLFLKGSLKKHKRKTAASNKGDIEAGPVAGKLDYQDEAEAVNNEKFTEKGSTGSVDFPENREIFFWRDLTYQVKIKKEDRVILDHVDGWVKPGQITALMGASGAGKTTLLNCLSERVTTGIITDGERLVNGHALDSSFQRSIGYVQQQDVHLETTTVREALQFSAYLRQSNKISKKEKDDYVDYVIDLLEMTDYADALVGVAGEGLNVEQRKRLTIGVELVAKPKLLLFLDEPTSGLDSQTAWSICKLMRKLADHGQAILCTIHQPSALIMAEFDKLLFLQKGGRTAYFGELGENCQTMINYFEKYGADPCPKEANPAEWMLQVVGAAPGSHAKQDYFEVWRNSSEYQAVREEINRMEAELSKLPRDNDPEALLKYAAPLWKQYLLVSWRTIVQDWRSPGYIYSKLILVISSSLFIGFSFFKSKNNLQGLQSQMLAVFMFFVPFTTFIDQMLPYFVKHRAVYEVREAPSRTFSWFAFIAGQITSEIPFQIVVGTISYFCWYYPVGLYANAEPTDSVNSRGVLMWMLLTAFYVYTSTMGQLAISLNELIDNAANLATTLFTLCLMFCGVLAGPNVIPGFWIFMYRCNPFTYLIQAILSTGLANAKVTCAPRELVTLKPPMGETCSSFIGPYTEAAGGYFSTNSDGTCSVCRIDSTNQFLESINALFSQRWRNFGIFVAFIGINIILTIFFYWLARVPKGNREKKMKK

outcome, inactive:
COc1ccc(CNC(=O)C(C#N)c2nc3ccccc3nc2N2CCN(C)CC2)cc1 (stereo not given)

Nile Red retention, efflux inhibition, inactive:
C[C@H](CO)N1C[C@H](C)[C@@H](CN(C)S(=O)(=O)c2ccccc2)Oc2c(NC(=O)Nc3ccccc3)cccc2C1=O -1.33%, Nc1ccc(C(=O)OCCc2ccccc2)cc1 -1.89%, C[C@@]12C(=O)Nc3ccc(Cl)cc3C(=O)N1[C@H]1c3cc(Cl)ccc3OC[C@@H]1[C@@H]2c1ccccc1 -9.04%, COc1ccc(CN2C(=O)C(C)Nc3ncnc(N4CCN(c5ccccc5)CC4)c32)cc1 (stereo not given) 0.28%, COc1ccc(CCOC(=O)c2ccc(N)c([N+](=O)[O-])c2)cc1 212%, COc1ccc(S(=O)(=O)N(C)C[C@H]2Oc3c(NC(=O)NC4CCCCC4)cccc3C(=O)N([C@H](C)CO)C[C@@H]2C)cc1 6.17%, O=C(c1ccc2c(c1)OCO2)N1CCC2(CC1)Oc1ccc(F)cc1C(=O)C21CC(c2ccc(Cl)cc2)=NO1 (stereo not given) -1.29%, CCCCN1Cc2cc(C(=O)c3cc(OC)ccc3O)cnc2NC1=O 12.2%, COc1ccc2nc(NC(=O)c3cccs3)sc2c1 -2.84%, Cc1ccc2c(c1)[C@H]1[C@H](CO2)[C@H](c2ccccc2)[C@]2(C)C(=O)Nc3cc(F)c(F)cc3C(=O)N12 -0.35%, COc1ccc(N2CCN(C(=O)C3CCCN(c4ncnc5c4nc4n5CCCCC4)C3)CC2)cc1 (stereo not given) 0.54%, COc1ccc(-c2c[n+](CC(=O)N3c4ccccc4Sc4ccccc43)c3n2CCC3)cc1 -5.85%, CC(C)C(=O)N1CCC2(CC1)Oc1ccc(F)cc1C(=O)C21CC(c2ccc(Cl)cc2)=NO1 (stereo not given) -1.61%, COc1ccc(C(=O)OCCc2ccc(O)cc2)cc1 -3.92%
